# Calls of active or inactive are those of the source.
# Assays:
# [1] = test system: PRMT1 (protein arginine N-methyltransferase 1); assay: small molecules binding arginine methyltransferase PRMT1 – biochemical, small-molecule microarray, 635 nm fluorescence, primary screen (AID 1088); conditions: higher = more signal;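 further: binding of Prmt1 protein to compounds spotted on small-molecule microarray slides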
# [2] = growth effects on S. cerevisiae YJM789 – YJM789 clinical isolate, OD600, 24 h, basal, primary screen (AID 1089); conditions: higher = more signal, called active from +8 up or from −8 down;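 further: growth of clinical yeast isolate S. cerevisiae YJM 789 seeded 1000 cells per well; test concentration not given here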
# [3] = S. pombe growth modifiers, basal conditions – strain 972, OD600, 24 h, no modulator, primary screen (AID 1090);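 further: basal condition with compound alone and no growth modifier present; test concentration not given here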; conditions: S. pombe 972 growth, higher = more signal, called active from +8 up or from −8 down
# [4] = budding yeast growth modifiers under rapamycin – strain BY4716, OD600, 96 h, primary screen (AID 1091); further: test concentration not given here; conditions: S. cerevisiae BY4716 + rapamycin, higher = more signal, called active from +8 up or from −8 down
# [5] = biological target: Torsin-1A-interacting protein 2 (Homo sapiens) (UniProt Q8NFQ8); assay: small molecules binding lysate-expressed LULL1 – cell lysate, human LULL1 lysate, 635/667 nm fluorescence, primary screen (AID 1092); conditions: small-molecule microarray, hLULL1 lysate binding, 635 nm fluorescence; higher = more signal;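 further: probe is lysate of COS7 cells overexpressing human LULL1; score merges per-feature 667 nm fluorescence with signal-to-noise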
# Torsin-1A-interacting protein 2 (Homo sapiens), sequence (Q8NFQ8 whole entry, looked up): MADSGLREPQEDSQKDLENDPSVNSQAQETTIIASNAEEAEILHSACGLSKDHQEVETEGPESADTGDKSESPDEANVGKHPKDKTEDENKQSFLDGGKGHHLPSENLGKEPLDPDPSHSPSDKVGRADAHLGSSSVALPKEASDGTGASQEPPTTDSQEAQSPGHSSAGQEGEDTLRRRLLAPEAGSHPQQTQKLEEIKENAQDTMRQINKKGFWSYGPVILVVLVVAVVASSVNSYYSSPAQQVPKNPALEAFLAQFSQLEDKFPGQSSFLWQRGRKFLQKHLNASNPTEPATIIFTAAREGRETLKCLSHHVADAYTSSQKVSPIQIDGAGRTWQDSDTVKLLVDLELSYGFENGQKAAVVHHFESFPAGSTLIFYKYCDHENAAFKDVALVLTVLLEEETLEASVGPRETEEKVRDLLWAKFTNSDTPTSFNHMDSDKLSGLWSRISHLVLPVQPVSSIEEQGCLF
# [6] = optical density change of DRC41 E. coli – strain DRC41, OD650, 24 h, E. coli filamentation project, primary screen (AID 1093);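 further: MC1000 strain lacking acrAB efflux and sulA so SOS filamentation is blocked; test concentration not given here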; conditions: E. coli DRC41 growth, higher = more signal, called active from +8 up or from −8 down
# [7] = probe aLefty2 binding to arrayed compounds – biochemical, biotinylated probe, 635/667 nm fluorescence, primary screen (AID 1094); conditions: small-molecule microarray, higher = more signal;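 further: score merges spot fluorescence near 667 nm with spot signal-to-noise ratio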
# [8] = test system: Noggin (protein binding on small-molecule microarray); assay: small molecules binding Noggin protein – biochemical, 635/667 nm fluorescence, primary screen (AID 1095); conditions: 635 nm fluorescence, higher = more signal;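 further: score merges 667 nm feature fluorescence with signal to noise over triplicate slides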
# [9] = biological target: Neurogenic locus notch homolog protein 3 (Homo sapiens) (UniProt Q9UM47); assay: small molecules binding NOTCH3 protein – biochemical, 635/667 nm fluorescence, primary screen (AID 1096); conditions: small-molecule microarray, 635 nm fluorescence, higher = more signal
# Neurogenic locus notch homolog protein 3 (Homo sapiens), sequence (Q9UM47 whole entry, looked up): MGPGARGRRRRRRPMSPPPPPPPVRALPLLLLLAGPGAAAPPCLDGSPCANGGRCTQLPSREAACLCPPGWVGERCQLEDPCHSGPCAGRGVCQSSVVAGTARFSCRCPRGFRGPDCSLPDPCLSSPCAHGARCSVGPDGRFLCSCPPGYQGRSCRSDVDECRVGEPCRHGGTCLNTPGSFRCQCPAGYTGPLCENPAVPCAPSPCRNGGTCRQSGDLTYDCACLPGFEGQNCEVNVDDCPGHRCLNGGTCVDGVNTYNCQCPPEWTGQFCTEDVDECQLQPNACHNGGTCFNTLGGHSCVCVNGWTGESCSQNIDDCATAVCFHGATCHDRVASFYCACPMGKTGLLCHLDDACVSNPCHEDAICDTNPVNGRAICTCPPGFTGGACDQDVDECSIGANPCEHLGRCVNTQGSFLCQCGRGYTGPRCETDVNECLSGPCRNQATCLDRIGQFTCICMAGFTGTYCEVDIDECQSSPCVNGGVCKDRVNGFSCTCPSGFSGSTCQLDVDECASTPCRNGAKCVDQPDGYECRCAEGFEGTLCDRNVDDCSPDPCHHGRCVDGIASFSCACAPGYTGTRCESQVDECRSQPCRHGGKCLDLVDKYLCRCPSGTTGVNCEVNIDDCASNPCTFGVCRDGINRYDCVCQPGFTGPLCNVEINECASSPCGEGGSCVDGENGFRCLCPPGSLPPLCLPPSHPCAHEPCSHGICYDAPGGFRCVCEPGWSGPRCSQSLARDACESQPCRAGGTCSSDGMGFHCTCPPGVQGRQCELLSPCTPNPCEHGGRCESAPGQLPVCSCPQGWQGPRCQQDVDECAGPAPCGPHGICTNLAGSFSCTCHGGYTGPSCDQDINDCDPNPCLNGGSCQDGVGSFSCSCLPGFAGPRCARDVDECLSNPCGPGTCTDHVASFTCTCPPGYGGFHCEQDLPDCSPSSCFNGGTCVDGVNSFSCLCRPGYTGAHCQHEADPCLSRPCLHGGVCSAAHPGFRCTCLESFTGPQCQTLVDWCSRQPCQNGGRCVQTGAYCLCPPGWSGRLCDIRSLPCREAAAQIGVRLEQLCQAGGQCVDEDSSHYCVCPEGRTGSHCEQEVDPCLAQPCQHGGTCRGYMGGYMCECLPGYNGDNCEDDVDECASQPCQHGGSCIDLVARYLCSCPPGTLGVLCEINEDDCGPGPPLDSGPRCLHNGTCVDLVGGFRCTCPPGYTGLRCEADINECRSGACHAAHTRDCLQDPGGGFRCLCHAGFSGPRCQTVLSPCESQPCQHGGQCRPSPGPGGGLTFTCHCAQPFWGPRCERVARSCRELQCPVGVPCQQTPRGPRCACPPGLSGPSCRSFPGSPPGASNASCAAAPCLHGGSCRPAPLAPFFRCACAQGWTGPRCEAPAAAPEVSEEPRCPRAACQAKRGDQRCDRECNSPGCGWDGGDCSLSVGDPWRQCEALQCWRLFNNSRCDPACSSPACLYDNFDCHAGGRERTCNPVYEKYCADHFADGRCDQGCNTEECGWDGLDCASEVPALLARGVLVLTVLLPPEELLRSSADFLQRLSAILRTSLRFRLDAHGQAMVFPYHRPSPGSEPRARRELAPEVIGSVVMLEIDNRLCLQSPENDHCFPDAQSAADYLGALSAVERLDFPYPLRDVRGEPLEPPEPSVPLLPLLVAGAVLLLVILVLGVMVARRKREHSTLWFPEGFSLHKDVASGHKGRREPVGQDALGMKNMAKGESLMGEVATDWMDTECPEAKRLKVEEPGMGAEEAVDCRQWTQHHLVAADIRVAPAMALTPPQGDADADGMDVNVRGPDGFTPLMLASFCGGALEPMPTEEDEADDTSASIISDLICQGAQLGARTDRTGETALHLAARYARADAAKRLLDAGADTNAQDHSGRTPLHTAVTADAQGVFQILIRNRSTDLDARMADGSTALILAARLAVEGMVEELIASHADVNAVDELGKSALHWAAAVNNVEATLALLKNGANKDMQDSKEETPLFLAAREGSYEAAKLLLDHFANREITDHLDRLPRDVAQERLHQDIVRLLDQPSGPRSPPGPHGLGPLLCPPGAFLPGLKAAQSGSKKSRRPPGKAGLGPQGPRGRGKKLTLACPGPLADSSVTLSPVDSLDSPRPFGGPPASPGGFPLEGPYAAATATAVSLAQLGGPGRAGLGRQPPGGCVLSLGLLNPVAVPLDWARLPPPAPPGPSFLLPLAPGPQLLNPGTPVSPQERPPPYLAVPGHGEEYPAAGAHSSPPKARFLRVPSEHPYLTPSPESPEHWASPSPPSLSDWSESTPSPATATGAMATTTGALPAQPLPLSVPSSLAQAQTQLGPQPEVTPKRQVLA
# [10] = probe aEGFR binding to arrayed compounds – biochemical, biotinylated probe, 635/667 nm fluorescence, primary screen (AID 1097); conditions: small-molecule microarray, higher = more signal;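 further: probe is a biotinylated anti-EGFR antibody binding compounds printed on slides; score combines fluorescence near 667 nm and signal to noise of each spot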
compound,measurement,setting,value
C=CC[C@@H]1C=C[C@H](ON=C[C@@H](C)[C@H](OCc2ccccc2)C(C)C)[C@@H](CO)O1,composite z-score,[1],0.261
same,z-score,[2],-1.46 (inactive)
same,z-score,[3],-3.98 (inactive)
same,z-score,[4],-0.515 (inactive)
same,composite z-score,[5],0.602
same,z-score,[6],0.15 (inactive)
same,composite z-score,[7],-0.228
same,composite z-score,[8],-0.244
same,composite z-score,[9],-0.0585
same,composite z-score,[10],-0.146
C=CC[C@@H]1C=C[C@H](ON=C(C)CCC(=O)OC[C@H]2O[C@H](c3ccccc3)C=C[C@@H]2Oc2ccc(OC)cc2)[C@@H](CO)O1,composite z-score,[1],0.12
same,z-score,[2],0.0343 (inactive)
same,z-score,[3],-0.212 (inactive)
same,z-score,[4],0.261 (inactive)
same,composite z-score,[5],-0.177
same,z-score,[6],0.358 (inactive)
same,composite z-score,[7],-0.209
same,composite z-score,[8],0.185
same,composite z-score,[9],-1.3
same,composite z-score,[10],-0.172
CCOC(=O)C1=NO[C@]2(C=C(Br)C3(OCCCO3)[C@H]3O[C@H]32)C1,composite z-score,[1],-0.365
same,z-score,[2],-0.658 (inactive)
same,z-score,[3],-1.06 (inactive)
same,z-score,[4],-0.155 (inactive)
same,composite z-score,[5],0.141
same,z-score,[6],0.874 (inactive)
same,composite z-score,[7],-0.244
same,composite z-score,[8],-0.519
same,composite z-score,[9],-0.862
same,composite z-score,[10],0.0214
C[C@@H](c1ccccc1)N1C(=O)[C@H]2[C@H]3[C@H](O)[C@H](O)CC(=NO[C@@H]4O[C@H](CO)[C@@H](O)[C@H](O)[C@H]4O)[C@H]3CC[C@H]2C1=O,composite z-score,[1],-0.997
same,z-score,[2],-0.264 (inactive)
same,z-score,[3],1.06 (inactive)
same,z-score,[4],0.749 (inactive)
same,composite z-score,[5],0.288
same,z-score,[6],0.466 (inactive)
same,composite z-score,[7],-0.0928
same,composite z-score,[8],0.587
same,composite z-score,[9],0.675
same,composite z-score,[10],-0.0223
CCOC(=O)[C@H](Cc1ccccc1)NC(=O)CCC1CC(OC(=O)NCc2cccc3ccccc23)CC2(CCCC(COC(=O)NCCC(C)C)O2)O1 (stereo not given in full),composite z-score,[1],-0.923
same,z-score,[2],-1.04 (inactive)
same,z-score,[3],-0.0031 (inactive)
same,z-score,[4],-1.36 (inactive)
same,composite z-score,[5],0.284
same,z-score,[6],-0.444 (inactive)
same,composite z-score,[7],0.0062
same,composite z-score,[8],0.0111
same,composite z-score,[9],-0.435
same,composite z-score,[10],-0.128
CC(C)(C)N1C(=O)[C@H]2[C@H]3[C@H](O)[C@H](O)CC(=O)[C@H]3CC[C@H]2C1=O,composite z-score,[1],0.729
same,z-score,[2],0.445 (inactive)
same,z-score,[3],-0.109 (inactive)
same,z-score,[4],0.85 (inactive)
same,composite z-score,[5],0.46
same,z-score,[6],-0.29 (inactive)
same,composite z-score,[7],-0.211
same,composite z-score,[8],0.344
same,composite z-score,[9],0.611
same,composite z-score,[10],-0.0333
C=C(C)C(=O)OCC1CN2[C@@H](CC[C@@H](C)[C@@H]2c2ccc(Br)cc2)C(=O)O1 (stereo not given in full),composite z-score,[1],0.855
same,z-score,[2],0.275 (inactive)
same,z-score,[3],-0.369 (inactive)
same,z-score,[4],-0.427 (inactive)
same,composite z-score,[5],0.734
same,z-score,[6],-0.166 (inactive)
same,composite z-score,[7],-0.118
same,composite z-score,[8],0.172
same,composite z-score,[9],0.947
same,composite z-score,[10],-0.128
CC(=O)OC[C@H]1O[C@H](CC=NO[C@H](C)c2cn([C@H](CO)Cc3ccccc3)nn2)C=C[C@@H]1OC(C)=O,composite z-score,[1],1.34
same,z-score,[2],1.36 (inactive)
same,z-score,[3],1.34 (inactive)
same,z-score,[4],1.4 (inactive)
same,composite z-score,[5],1.06
same,z-score,[6],0.655 (inactive)
same,composite z-score,[7],-0.0998
same,composite z-score,[8],0.61
same,composite z-score,[9],1
same,composite z-score,[10],0.009
O=C(NN=C1C[C@@H](O)[C@@H](O)[C@@H]2[C@@H]3C(=O)N(C4CCCCC4)C(=O)[C@@H]3CC[C@H]12)OCc1ccccc1,composite z-score,[1],-0.511
same,z-score,[2],0.298 (inactive)
same,z-score,[3],0.267 (inactive)
same,z-score,[4],0.799 (inactive)
same,composite z-score,[5],0.352
same,z-score,[6],-0.0442 (inactive)
same,composite z-score,[7],-0.0239
same,composite z-score,[8],-0.177
same,composite z-score,[9],-0.0963
same,composite z-score,[10],-0.0461
CO[C@@H]1COC(=O)[C@H](CCSC)NC(=O)CC=C[C@@H](C)COC(=O)CCC[C@H]1C,composite z-score,[1],1.55
same,z-score,[2],-1.16 (inactive)
same,z-score,[3],0.583 (inactive)
same,z-score,[4],-1.25 (inactive)
same,composite z-score,[5],-0.86
same,z-score,[6],-0.0886 (inactive)
same,composite z-score,[7],-0.0225
same,composite z-score,[8],1.82
same,composite z-score,[9],0.249
same,composite z-score,[10],0.232
Cc1cc2c(nc1C)CCCCN2CC(C)ON=C1[C@H]2CCn3c(=O)n(-c4ccccc4)c(=O)n3[C@H]2[C@H](O)[C@@H]2O[C@H]12 (stereo not given in full),composite z-score,[1],0.208
same,z-score,[2],0.678 (inactive)
same,z-score,[3],-0.167 (inactive)
same,z-score,[4],0.103 (inactive)
same,composite z-score,[5],0.998
same,z-score,[6],0.777 (inactive)
same,composite z-score,[7],0.106
same,composite z-score,[8],0.439
same,composite z-score,[9],0.258
same,composite z-score,[10],-0.0922
CCCNC(=O)OC[C@H]1O[C@H](CCON=Cc2ccc(C(=O)N3[C@H](c4ccc(C)cc4)[C@@H](C)CC[C@H]3C(=O)OC)cc2)C=C[C@@H]1Oc1ccc(OC)cc1,composite z-score,[1],1.15
same,z-score,[2],0.0299 (inactive)
same,z-score,[3],1.68 (inactive)
same,z-score,[4],1.25 (inactive)
same,composite z-score,[5],1.02
same,z-score,[6],0.215 (inactive)
same,composite z-score,[7],-0.263
same,composite z-score,[8],1.03
same,composite z-score,[9],0.607
same,composite z-score,[10],-0.307
CCC(=O)[C@@]1(O)C(=O)N2C(=C3C(=O)OCC[C@@H]31)N(Cc1ccccc1)C(C)=C(C(=O)OC)[C@H]2c1ccccc1,composite z-score,[1],0.374
same,z-score,[2],0.725 (inactive)
same,z-score,[3],-0.612 (inactive)
same,z-score,[4],0.0739 (inactive)
same,composite z-score,[5],0.399
same,z-score,[6],0.568 (inactive)
same,composite z-score,[7],-0.232
same,composite z-score,[8],0.644
same,composite z-score,[9],0.367
same,composite z-score,[10],-0.0059

# Reference: PubChem BioAssay
